High-throughput results as filed in PubChem BioAssay.
An excerpt weighted towards active compounds, which were near 31% of everything screened.
CYP2C9 activ = human CYP2C9 activators, primary screen, biochemical, luminescence; Cytochrome P450 2C9 (Homo sapiens), P11712; recombinant CYP2C9, luciferin-H conversion; active compounds read high; factor 1 = untreated enzyme, 0 = blocked; activation factor at 5 µM; actives 1.4% (n = 96,000); AID 1024, 2008;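 active = activation factor of 2 or more for CYP2C9 at a 5 µM dose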;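 note: 0 = sulfaphenazole-blocked wells and 1 = vehicle-only wells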
CYP2C19 inh = blockers of cytochrome P450 2C19 activity – biochemical, luminescence, ADME assay, primary screen; P33261; CYP2C19 Supersomes, luciferin-H EGE luminescence, 30 min; inhibition, % at 5 µM; actives 21% (n = 96,000);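 active = CYP2C19 inhibition above a set limit at 5 µM in the primary screen, cut at about 50% in these data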;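 note: plate controls were negative control wells for no effect and 2.5 mM tranylcypromine positive control for full effect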
Target sequence (P33261 whole entry, looked up): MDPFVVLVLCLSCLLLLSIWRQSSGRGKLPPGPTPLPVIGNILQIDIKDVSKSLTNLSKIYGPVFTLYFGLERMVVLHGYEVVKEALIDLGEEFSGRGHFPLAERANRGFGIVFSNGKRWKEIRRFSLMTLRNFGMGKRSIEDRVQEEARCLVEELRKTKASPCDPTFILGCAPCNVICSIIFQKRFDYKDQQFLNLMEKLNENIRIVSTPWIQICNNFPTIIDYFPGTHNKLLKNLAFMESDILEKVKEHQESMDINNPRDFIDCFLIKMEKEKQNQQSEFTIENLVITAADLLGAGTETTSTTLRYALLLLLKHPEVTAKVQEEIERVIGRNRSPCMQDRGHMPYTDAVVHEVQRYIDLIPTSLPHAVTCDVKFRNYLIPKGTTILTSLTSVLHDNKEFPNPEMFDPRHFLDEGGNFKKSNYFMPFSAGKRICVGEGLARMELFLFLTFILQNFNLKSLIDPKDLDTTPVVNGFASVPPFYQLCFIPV
CYP2C19 act = human CYP2C19 activators, primary screen, biochemical, luminescence | Cytochrome P450 2C19 (Homo sapiens), P33261 | recombinant CYP2C19, luciferin-H EGE luminescence; active compounds read high; 0 = fully inhibited enzyme, 1 = untreated enzyme | activation factor at 5 µM | 96,000 tested, under 10 active;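 active = activation factor of at least 2 at 5 µM in the primary screen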;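 note: 0 = wells with 2.5 mM tranylcypromine and 1 = vehicle-only wells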
CYP2C9 inh = blockers of cytochrome P450 2C9 activity – biochemical, luminescence, ADME assay, primary screen; P11712; CYP2C9 Supersomes, luciferin-H conversion; inhibition, % at 5 µM; actives 20% (n = 96,000); AID 777, 2007;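 active = blocking of liver enzyme CYP2C9 beyond about 50% at 5 µM, limit read from the data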
The depositor's hits bear a star.

SMILES | CYP2C9 activ | CYP2C19 inh | CYP2C19 act | CYP2C9 inh
CNC(=O)CC(C(=O)O)c1ccc(OCC(C)C)cc1 (stereo not drawn) | 1.1 | -13.6 | 1.1 | -12.7
Cn1c(SCC(=O)Nc2cccc(F)c2)nnc1-c1cc2ccccc2o1 | 1 | 0.8 | 1 | 3.6
CCOC(=O)c1cc(NC(=O)N2CCCCC2)c(C)nc1C | 1.1 | 10.6 | 0.9 | -9.5
COc1ccc(C(C#N)N2CCCCCC2)cc1OC (stereo not drawn) | 1.1 | -2.1 | 1 | -6.6
Cc1ccc(C(=O)CC2(O)C(=O)N(CCc3ccccc3)c3ccc(Br)cc32)o1 (stereo not drawn) | 0.1 | 97.9* | 0 | 93.3*
Cc1nn(CC#N)c(=O)n1-c1ccccc1 | 1 | -1.3 | 1 | -3.3
CSCCC(NC(=O)c1cc(CC(C)C)oc1C)C(=O)O (stereo not drawn) | 0.8 | -5.5 | 1.1 | 21.5
COc1ccc2nc(NC(=O)CSC3=NCCS3)sc2c1 | 0.7 | 64.5* | 0.4 | 29.1
CCS(=O)(=O)N1CCCC(C(=O)NCc2ccc3c(c2)OCO3)C1 (stereo not drawn) | 0.9 | 20.2 | 0.8 | 5.9
CC(C)OC(=O)CSc1nnc(-c2ccccn2)n1-c1ccccc1 | 0.9 | 11.8 | 0.9 | 6.5
O=C(CN1CCCCCC1)NCCc1ccc(F)cc1 | 0.8 | 66.2* | 0.3 | 15.4
Cc1ccsc1C(C(=O)NC1CCCCC1)N(C(=O)c1csnn1)C1CC1 (stereo not drawn) | 0.9 | 63.9* | 0.4 | 11.9
Cc1sc2nc(C3CC3)nc(SCC(=O)N3CC(=O)Nc4ccccc43)c2c1C | 0.3 | 30.0 | 0.7 | 65.6*
COc1ccc(-c2csc(NC(C)=O)n2)cc1OC | 0.4 | 68.2* | 0.3 | 64.8*
COC(=O)c1cccc(NC(=O)Cc2ccc(OC)cc2)c1C | 0.3 | 92.3* | 0.1 | 67.2*
O=C(CCC(=O)c1ccc(F)cc1)OC1CCOC1=O (stereo not drawn) | 1.2 | 78.3* | 0.2 | -15.6
CCOCCCNCc1cccc(OC)c1 | 0.9 | 38.2 | 0.6 | 14.8
CCn1c2ccccc2c2cc(NC(=O)c3ccc(Br)o3)ccc21 | 1 | 76.9* | 0.2 | 1.3
COc1ccc(N2C(=O)CC(n3c(CCCCO)nc4ccccc43)C2=O)cc1 (stereo not drawn) | 1 | -2.2 | 1 | -1.9
Nc1nnc(CCC2CCCCC2)s1 | 1.1 | 73.3* | 0.3 | -12.5
CCOC(=O)CC1C(=O)NCCN1Cc1cccc(OC)c1 (stereo not drawn) | 0.2 | 34.9 | 0.7 | 75.4*
COC(=O)C1=C(C(=O)OC)SC(=C2C(=S)C(C)(C)N(C(=O)C(C)C)c3ccccc32)S1 | 0.1 | 40.4 | 0.6 | 94.7*
COCC(=O)NCc1nc2ccccc2n1Cc1ccccc1F | 1 | 10.1 | 0.9 | -4.6
O=C(Oc1ccc(-c2cnc3ccccc3n2)cc1)c1ccc(Cl)c([N+](=O)[O-])c1 | 0.8 | 33.9 | 0.7 | 16.0
Cc1cccc(OCC(=O)Nc2cccc(O)c2)c1 | 0.8 | 79.0* | 0.2 | 21.7
SMILES | CYP2C9 activ | CYP2C19 inh | CYP2C19 act | CYP2C9 inh
CSCC[C@@H](Nc1nc(-c2ccccc2)nc2c1oc1ccccc12)C(=O)O | 0.4 | 1.7 | 1 | 64.0*
CC(C)CCNC(=O)CSc1nc2ccsc2c(=O)n1NC(=O)c1ccccc1 | 0.6 | 0.2 | 1 | 40.7
C=CCNC(=O)CN(c1ccc(OC)cc1OC)S(C)(=O)=O | 1 | 16.9 | 0.8 | -4.9
C=CCNS(=O)(=O)c1nc(C)c(Cl)c(C)c1C#N | 1.1 | 16.8 | 0.8 | -11.3
O=C(CN1CCN(C(=O)c2ccccc2F)CC1)Nc1ccc(Br)cc1 | 2.7* | 27.3 | 0.7 | -169.5
CN(C)S(=O)(=O)NCc1ccc2c(c1)OCO2 | 0.7 | 69.3* | 0.3 | 29.9
S=C(Nc1cccc2ccccc12)N1CCN(c2ncccn2)CC1 | 0.7 | 58.3* | 0.4 | 25.2
O=C1OCCC1N1C(=O)c2ccccc2S1(=O)=O (stereo not drawn) | 1 | -8.2 | 1.1 | -2.4
COc1ccc(-c2cc(-c3ccccc3O)[nH]n2)cc1 | 0.5 | 27.0 | 0.7 | 47.1
Cc1ccc(NC(=O)c2ccc(NS(=O)(=O)c3c(C)noc3C)cc2)cc1C | 0.2 | 7.5 | 0.9 | 78.9*
CCC(=O)Oc1ccc(C2N(C(=O)CC)CCN2S(=O)(=O)c2ccc(C)cc2)cc1OC (stereo not drawn) | 0.7 | 19.8 | 0.8 | 31.7
O=C(CSc1nnc(-c2ccc(S(=O)(=O)N3CCCC3)cc2)o1)NCc1ccco1 | 0.2 | 63.3* | 0.4 | 76.6*
O=C(CSc1nnc(SCC(=O)NCc2ccc3c(c2)OCO3)s1)NCc1ccc2c(c1)OCO2 | 1 | -1.4 | 1 | 3.0
O=C(Oc1ccc(-c2cnc3ccccc3n2)cc1)c1cccc([N+](=O)[O-])c1 | 0.9 | 66.7* | 0.3 | 14.6
Cc1ccc(C2C3=C(CC(C)(C)CC3=O)Nc3[nH]c(=S)[nH]c(=O)c32)cc1 (stereo not drawn) | 0.3 | 39.7 | 0.6 | 69.7*
COc1ccc(CCNC(=O)COc2ccc(-c3ccc(C)cc3)cc2)cc1OC | 0.3 | 3.1 | 1 | 74.5*
CC(C)(C)NS(=O)(=O)c1ccc(NS(=O)(=O)Cc2ccccc2)cc1 | 0.2 | 71.8* | 0.3 | 81.2*
O=C(Nc1ccc(-c2nc3ccc(NC(=O)c4cccs4)cc3[nH]2)cc1)c1cccs1 | 0.8 | 11.2 | 0.9 | 21.2
CC(C)NC(=O)CCS(=O)(=O)c1ccc(Br)s1 | 0.9 | 38.2 | 0.6 | 6.9
COc1cc(OC)cc(C(=O)Nc2ccccc2N2CCOCC2)c1 | 0.6 | 40.3 | 0.6 | 41.2
c1ccc2c(c1)nc(NC1CCCCC1)c1nncn12 | 1 | 10.0 | 0.9 | -2.5
Cc1c(C(=O)O)c(-c2ccccc2)nn1-c1ccccc1 | 1.1 | -10.4 | 1.1 | -6.5
COc1ccc(Cn2c3nc4ccccc4nc3c3c(=O)n(Cc4ccco4)c(C)nc32)cc1 | 0.7 | 0.2 | 1 | 25.9
CCOc1cc(C(=S)N2CCCCC2)ccc1OS(=O)(=O)c1ccc(Cl)cc1 | 0.2 | 71.5* | 0.3 | 80.6*
CCOC(=O)c1c(NC(=O)CSc2nnnn2-c2ccc(OC)cc2)sc(C)c1C | 0.7 | 23.7 | 0.8 | 32.2
SMILES | CYP2C9 activ | CYP2C19 inh | CYP2C19 act | CYP2C9 inh
O=C(CCNC(=O)c1ccccc1Cl)Nc1ccc2c(c1)OCO2 | 0 | 59.4* | 0.4 | 95.6*
COc1cc(OC)cc(C(C)=O)c1 | 0.9 | -2.1 | 1 | 5.4
Cc1ccc(C2CC(c3cccs3)=NN2C(=O)CSC2=NN3CCCC(=O)N=C3S2)cc1 (stereo not drawn) | 0.2 | 91.1* | 0.1 | 81.6*
CC(C)Cc1nnc(NC(=O)CSc2ccccn2)s1 | 0.7 | 56.5* | 0.4 | 31.2
CCN1CCc2c(C#N)c(N3CCOCC3)nc(NCCO)c2C1 | 1 | -2.7 | 1 | 2.4
Cc1ccc2oc(C(Cl)(Cl)Cl)cc(=O)c2c1 | 0.6 | 53.4* | 0.5 | 43.8
